Source: PubChem BioAssay (several laboratories)
GPR7 antagonist: antagonists of human GPR7 (neuropeptides B/W receptor 1); hit rate 1.1% among 290,000; inhibition, % at 4.4 µM; AID 1861; GPR7-expressing cells, fluorescence antagonist assay; P48145; in the data active = inhibition above about 16%, passing the limit was not always enough;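 also: cells stimulated with the agonist NPW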
Target sequence (P48145 whole entry, looked up): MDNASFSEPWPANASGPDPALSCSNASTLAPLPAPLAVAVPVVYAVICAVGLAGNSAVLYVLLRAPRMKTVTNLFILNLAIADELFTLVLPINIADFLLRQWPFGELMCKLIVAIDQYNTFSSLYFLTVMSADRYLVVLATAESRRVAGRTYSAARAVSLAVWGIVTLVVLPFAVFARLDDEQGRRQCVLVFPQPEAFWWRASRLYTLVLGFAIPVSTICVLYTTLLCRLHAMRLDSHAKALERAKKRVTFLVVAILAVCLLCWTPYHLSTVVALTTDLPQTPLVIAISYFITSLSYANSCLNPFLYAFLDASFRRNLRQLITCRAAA
CHT allo act: allosterically activates the human high affinity choline transporter | Q9GZV3 | CHT-expressing cells, membrane potential dye, choline EC20; hits give high values; LV-AA mutant CHT in HEK293 cells | B-score at 10 µM | hit rate 0.49% among 310,000;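 active = initial fluorescence not abnormally high and integrated response B-score, plate-corrected, over 3 SD above library mean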
Kir21 block: Kir2.1 (mouse) channel inhibition. B-score at 10 µM. hit rate 0.85% among 310,000. HEK293-Kir2.1, FluxOR thallium flux fluorescence; hits give low values;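 active = fluorescence ratio B-score at or below minus 3 SD of library scores, with starting-brightness B-score within 2 SD, cut at about -4.2 in these data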;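 also: channel flux triggered by added potassium and thallium sulfate stimulus; B-score of peak minus minimum fluorescence over baseline after thallium stimulus; more negative B-score means stronger Kir2.1 block with less thallium influx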
CHT block: inhibitors of human choline transporter CHT. B-score at 10 µM. CHT-expressing cells, membrane potential dye, choline response; hits give low values. Q9GZV3. hit rate 0.86% among 310,000;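 active = B-score over 3 SD under the library average, and starting fluorescence ratio not unusually high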;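 also: choline stimulus applied at its EC90 after an EC20 pre-addition; B-score computed on integrated fluorescence ratio after choline addition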
ANO1 block: mouse TMEM16A channel inhibition, primary screen; normalized B-score (activity score, 25-100; higher = stronger inhibition) at 10 µM; hit rate 1.2% among 310,000; AID 588511; Q8BHY3; HEK293 TMEM16A/YFP iodide influx fluorescence, ionomycin;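 active = ratio plate-corrected score three or more library SD toward inhibition, starting fluorescence score within five deviations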;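 also: score derived from kinetic fluorescence span divided by baseline fluorescence per well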
ANO1 activ: mouse TMEM16A channel activation, primary screen | HEK293 TMEM16A/YFP-H148Q/I152L, iodide quench fluorescence; hits give low values | Q8BHY3 | B-score at 10 µM | hit rate 0.3% among 340,000;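 active = fluorescence-ratio B-score plate-corrected deviation score at least 3 library SD below zero, with starting fluorescence score within 5 deviations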;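 also: channel opened by trigger with iodide after compound preincubation; score built on the fluorescence ratio of max minus min over baseline; more negative score means more quench and so TMEM16A activation or potentiation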
Each line names hits and unclear results; the compound was inactive in the other large screens. Only some compounds are listed: those with a hit (about 3.7% of all), similar ones and a draw of the others.

Cc1nn(C)c(C)c1Sc1ccc(Br)cc1	ANO1 block 25
COc1ccc(N2CCN(C(=O)CSc3nnc4n3C(C)(C)Cc3ccccc3-4)CC2)cc1	ANO1 block 25
COC(=O)CC1C(=O)NCCN1C(=O)CSc1nnnn1-c1ccc(Cl)cc1 (stereo not drawn)	none
Cc1ccc(S(=O)(=O)CCC(=O)Nc2sccc2C#N)cc1	Kir21 block -4.6 (no result: GPR7 antagonist)
FC(F)(F)c1nc(Oc2ccccc2)c2ccccc2n1	none
O=C1CSC(c2ccccc2[N+](=O)[O-])N1c1ccccc1 (stereo not drawn)	Kir21 block -4.5
CC(C)(C)c1cc(CCC(=O)NCc2cccnc2)cc(C(C)(C)C)c1O	Kir21 block -5.1
Fc1ccc(NC(=S)Nc2ccccc2N2CCOCC2)cc1Cl	Kir21 block -7.36
Cc1[nH]n(-c2ccc(Cl)cc2)c(=O)c1/C=N/c1nnc(-c2ccccc2)s1	ANO1 block 25
CCOc1cc(CNCC(C)C)cc(Cl)c1OCc1ccccc1	Kir21 block -14
Cc1ccc(NC(=O)CNCCCN2CCOCC2)cc1S(=O)(=O)N1CCCCC1	none
CN(C)CCNC(=O)/C(=C/c1ccc(-c2ccc(Cl)cc2Cl)o1)NC(=O)c1ccccc1	Kir21 block -5.6
Cc1noc(C)c1COc1cccc(C(=O)OC(C)C(=O)Nc2ccc3c(c2)OCO3)c1 (stereo not drawn)	GPR7 antagonist 19
O=C(CC1COc2ccccc2O1)NCc1ccccc1 (stereo not drawn)	none
S=C(Nc1ccccc1)N1CCCCCCC1	ANO1 activ -4.59
Cc1cc(C)c(NC(=O)CCCN2CCN(C)CC2)c(C)c1	none
Cc1ccc(C(OCCN(C)C)c2cccc(C(F)(F)F)c2)cc1 (stereo not drawn)	Kir21 block -5.2
Cc1ccc(S(=O)(=O)NCc2ccc(C(=O)N(C)CCC#N)cc2)cc1	none
CC(OCC(O)CN(C)CCOc1ccccc1)c1ccc(Cl)cc1 (stereo not drawn)	Kir21 block -5
CCn1c(-c2cccnc2Cl)nc2cc(Cl)c(Cl)cc21	none
CCN(Cc1ccccc1)S(=O)(=O)c1ccc(S(=O)(=O)N(Cc2cccc(OC)c2)CC2CCCO2)cc1 (stereo not drawn)	ANO1 block 25
COc1ccc(S(=O)(=O)N(C)c2ccccc2)c2cccnc12	Kir21 block -5.1
Cc1cccc(CSc2nc3ccccc3c(=O)n2C)c1	none (no result: GPR7 antagonist, CHT allo act, Kir21 block, CHT block, ANO1 block)
Cc1cc(C)c(NC(=O)CN(C)C(C)C(=O)N2CCc3ccccc32)c(C)c1 (stereo not drawn)	none (no result: GPR7 antagonist, CHT allo act, Kir21 block, CHT block, ANO1 block)
COc1ccc(-c2n(Cc3ccccc3)c3ccccc3[n+]2Cc2ccccc2)cc1	GPR7 antagonist 56, ANO1 block 25
CCN(CC)C(=O)CC(c1ccccc1)c1ccco1 (stereo not drawn)	none
CC(C)c1cccc(C(C)C)c1NC(=O)CN1C(=O)NC2(CCCCCCC2)C1=O	none (no result: GPR7 antagonist, CHT allo act, Kir21 block, CHT block, ANO1 block)
N#CC(C#N)=C1C=CC=CN1/C(=C\c1ccco1)C(=O)c1ccc(Br)cc1	none (no result: Kir21 block)
COc1ccccc1OC(C)C(=O)Nc1nc(-c2ccc(S(=O)(=O)N3CCOCC3)cc2)cs1 (stereo not drawn)	none
COc1ccc(-c2csc(NC(=O)c3ccccc3Br)c2C(=O)O)cc1	CHT block -6.2
CCN(CC)S(=O)(=O)c1cc(NC(=O)c2ccc(-n3cncn3)c([N+](=O)[O-])c2)ccc1C	ANO1 block 100
O=S(=O)(c1cccc2ccccc12)N1CCSC1	none (no result: GPR7 antagonist, Kir21 block)
CCCCC(=O)Nc1ccc(N2CCN(C(=O)c3ccco3)CC2)cc1	none
O=S(=O)(NCCSc1ccc(Cl)cc1)c1ccc2c(c1)OCCO2	Kir21 block -5.4
Clc1ccc(Cn2c(-c3cccnc3Cl)nc3ccccc32)cc1	Kir21 block -5.33
CCN(C(=O)COC(=O)c1ccc(-n2c(C)ccc2C)cc1)c1c(N)n(Cc2ccccc2)c(=O)[nH]c1=O	none (no result: GPR7 antagonist, CHT allo act, Kir21 block, CHT block, ANO1 block)
Nc1sc2c([n+]1CCCS(=O)(=O)[O-])CCCC2	none
C=CCNc1oc(Cc2cccc3ccccc23)nc1C#N	none
CSC1=C(C#N)C(c2ccccc2)C(C(C)=O)=C(C)N1 (stereo not drawn)	none
CN(C)S(=O)(=O)c1cccc2nsnc12	none
COc1ccc2c(c1)C(c1ccc(Cl)cc1)NC(=O)C2 (stereo not drawn)	none (no result: GPR7 antagonist)
COc1ccccc1CNC(=O)C(c1ccccc1)c1ccccc1	none
Nc1ccc2nc(CN3CCOCC3)[nH]c2c1	ANO1 activ -19
